Reference: PubChem BioAssay AID624255 (Broad Institute, 2012)
Several values for one entry are separate records, joined by “and”; a condition that tells them apart may be missing. Equal values may be shown once. Among all 77,000 compounds or so, about 4,600 (6%) were called active. Roughly 1% stayed inconclusive and do not appear here. Many of the other results were omitted from the sample, so actives are more common in it than they were. Values without a mark were called inactive.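 The calls were made as follows: active = mean inhibition above about 93%, with at least 55% of replicates each passing it (limit read from the data, passing the limit was not always enough); inconclusive = only one of those two conditions holds; inactive = neither condition holds.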

experiment: growth inhibition of T. cruzi in host fibroblasts – cell-based, beta-gal Tulahuen parasites, NIH3T3 host, luminescence, primary screen (AID 624255); conditions: T. cruzi beta-gal in NIH3T3, GalScreen luminescence, 90 h; at 8.34 µM; hits give high values

SMILES	inhibition
C[C@@H]1CN([C@@H](C)CO)C(=O)c2cc(C#CCN(C)C)cnc2O[C@H]1CN(C)S(=O)(=O)c1cn(C)cn1	-8.13%
CCNC(=O)C[C@@H]1CC[C@H]2[C@@H](COc3ccc(NC(=O)NC(C)C)cc3C(=O)N2C)O1	39.8%
CCC(=O)Nc1ccc2c(c1)C(=O)N(C)[C@@H]1CC[C@@H](CC(=O)N[C@@H](C)c3ccccc3)O[C@@H]1CO2	29.7%
C[C@@H]1CN([C@@H](C)CO)C(=O)Cc2cc(NS(=O)(=O)c3ccc(Cl)cc3)ccc2O[C@H]1CN(C)Cc1ccc(C(F)(F)F)cc1	-1.87%
COCC(=O)Nc1ccc2c(c1)[C@H]1C[C@H](CC(=O)NCc3ccc(OC)cc3)O[C@@H](CO)[C@H]1O2	4.09%
COCC#Cc1cnc2c(c1)C(=O)N([C@@H](C)CO)C[C@@H](C)[C@@H](CN(C)C(=O)c1cccnc1)O2	71.4%
O=C(c1ccc(F)cc1)N1CCCCN2[C@H](C1)[C@@H](c1ccc(C#CC3(O)CCCC3)cc1)[C@@H]2CO	113% (active)
CC(C)C#Cc1ccc([C@H]2[C@H](CO)N3CCCCN(C(=O)c4ccc(F)cc4)C[C@@H]23)cc1	80.8%
COc1ccc(NC(=O)Nc2ccc3c(c2)C(=O)N([C@H](C)CO)C[C@@H](C)[C@H](CN(C)C(=O)Nc2ccc(C(F)(F)F)cc2)OCCCC[C@@H](C)O3)cc1	121%
C[C@@H]1CN([C@@H](C)CO)C(=O)c2cc(NC(=O)Nc3cccc4ccccc34)ccc2O[C@@H]1CN(C)Cc1ccc(-c2ccccc2)cc1	84.4%
N#C[C@H]1[C@@H](c2ccc(C3=CCCCC3)cc2)[C@@H](CO)N1C(=O)Cc1ccncc1	57.5%
CCNC(=O)C[C@@H]1CC[C@@H]2[C@@H](COc3ccc(NC(=O)Nc4ccccc4F)cc3C(=O)N2C)O1	19.6%
N#C[C@@H]1[C@@H](c2ccccc2)[C@@H](CO)N1C(=O)c1cc(Cl)cc(Cl)c1	90.7%
C[C@@H]1CN([C@H](C)CO)C(=O)c2cc(NC(=O)Nc3ccc(C(F)(F)F)cc3)ccc2O[C@@H](C)CCCCO[C@@H]1CN(C)Cc1ccc(C(F)(F)F)cc1	86.3%
CC(C)NC(=O)N(C)C[C@H]1Oc2ncc(C#CC3CCCCC3)cc2C(=O)N([C@H](C)CO)C[C@@H]1C	84.2%
O=C([C@H]1[C@H](CO)[C@H]2Cn3c(ccc(C4=CCCC4)c3=O)[C@@H]1N2C(=O)c1ccncc1)N1CCCCC1	34.7%
C[C@H]1CN([C@@H](C)CO)S(=O)(=O)c2ccc(-c3cccc(F)c3)cc2O[C@@H]1CN(C)C	-32.3% and -49.6%
CCCC#Cc1ccc([C@H]2[C@@H](CO)N3CCCCN(C(=O)c4ccc5c(c4)OCO5)C[C@@H]23)cc1	50.9%
CC(=O)N1[C@@H](CO)[C@H](c2ccccc2)[C@@H]1CN(C)C(=O)CN1CCOCC1	50.9%
C[C@H](CO)N1C[C@H](C)[C@H](CN(C)C(=O)Nc2cccc3ccccc23)Oc2ncc(C#Cc3ccccc3)cc2C1=O	122% (active)
COc1ccc(-c2cn(CC[C@@H]3CC[C@@H](NS(=O)(=O)c4ccccc4C)[C@H](CO)O3)nn2)cc1	-38.7%
COc1ccc(CNC(=O)C[C@H]2C[C@H]3c4cc(NS(C)(=O)=O)ccc4O[C@H]3[C@@H](CO)O2)cc1	-53%
O=C(C[C@H]1CC[C@H]2[C@@H](COC[C@H](O)CN2CCC(F)(F)F)O1)N1CCC(Cc2ccccc2)CC1	65.1%
C[C@H](CO)N1C[C@H](C)[C@H](CN(C)Cc2ccc(C(F)(F)F)cc2)OCCCC[C@H](C)Oc2ccc(NS(=O)(=O)c3ccc(Cl)cc3)cc2C1=O	98.6% (active)

SMILES	inhibition
C[C@@H]1CN([C@@H](C)CO)S(=O)(=O)c2ccc(C#Cc3cccc(F)c3)cc2O[C@H]1CN(C)S(=O)(=O)c1cn(C)cn1	61.3% and -15.4%
C[C@@H]1CCCCO[C@@H](CN(C)C(=O)NC2CCCCC2)[C@H](C)CN([C@@H](C)CO)C(=O)c2cc(NC(=O)Nc3ccc(F)cc3)ccc2O1	54.3%
C[C@H](CO)N1C[C@H](C)[C@@H](CN(C)S(=O)(=O)c2cccc(F)c2)OCc2ccccc2-c2c(n(C)c3ccccc23)C1=O	98% (active)
O=S(=O)(Cc1ccccc1)NCC[C@@H]1CC[C@@H](NS(=O)(=O)c2ccccc2)[C@@H](CO)O1	-0.486%
COc1ccc(CN(C)C[C@@H]2OCCCC[C@H](C)Oc3ccc(NC(=O)c4ccccc4)cc3C(=O)N([C@H](C)CO)C[C@H]2C)cc1	76.8%
CCC(=O)Nc1ccc2c(c1)C(=O)N(C)[C@@H]1CC[C@H](CC(=O)NCCc3ccncc3)O[C@@H]1CO2	64.6%
C[C@H](CO)N1C[C@H](C)[C@H](CN(C)S(=O)(=O)c2ccc(F)cc2)Oc2ncc(-c3ccc(F)cc3)cc2C1=O	22.6%
COc1cccc(S(=O)(=O)Nc2ccc3c(c2)[C@H]2C[C@H](CC(=O)N4CCCCC4)O[C@@H](CO)[C@H]2O3)c1	32.8%
O=C(NC1CCCCC1)[C@@H]1[C@@H](CO)[C@@H]2Cn3c(cccc3=O)[C@@H]2N1C(=O)CC1CC1	-9.4%
Cc1cccc(-c2ccc([C@@H]3[C@H](CO)N4CCCCN(Cc5ccncc5)C[C@@H]34)cc2)c1	92%
O=C(C1CC1)N1CCCCN2[C@H](CO)[C@H](c3ccc(-c4cccc(F)c4)cc3)[C@H]2C1	95.6% (active)
C[C@@H]1CN([C@@H](C)CO)C(=O)c2cc(NC(=O)Nc3cccc4ccccc34)ccc2O[C@H]1CN(C)Cc1ccc(Oc2ccccc2)cc1	121% (active)
CC(C)CC#Cc1ccc2c(c1)O[C@H](CN(C)Cc1cccnc1)[C@H](C)CN([C@@H](C)CO)S2(=O)=O	103% (active)
CCCNC(=O)[C@H]1[C@H](CO)[C@H]2Cn3c(ccc(C4=CCCC4)c3=O)[C@H]2N1C(=O)CC	6.67%
C[C@@H]1CN([C@H](C)CO)C(=O)c2cc(NS(C)(=O)=O)ccc2O[C@@H](C)CCCCO[C@H]1CN(C)S(=O)(=O)c1cn(C)cn1	104% (active)
Cc1ccc(-c2ccc3c(c2)O[C@H](CN(C)C)[C@@H](C)CN([C@@H](C)CO)S3(=O)=O)cc1	71.8%
COCC#Cc1ccc([C@@H]2[C@@H](CO)N3CCCCN(C(=O)NC4CCCC4)C[C@H]23)cc1	69.2%
CC(C)CC#Cc1ccc2c(c1)O[C@H](CN(C)S(=O)(=O)c1cccc(F)c1)[C@@H](C)CN([C@@H](C)CO)S2(=O)=O	119% (active)
CC(C)NC(=O)Nc1ccc2c(c1)CC(=O)N([C@@H](C)CO)C[C@@H](C)[C@H](CN(C)CC1CC1)O2	14.2%
C[C@H](O)C#Cc1ccc2c(c1)O[C@@H](CN(C)C(=O)C1CC1)[C@H](C)CN([C@H](C)CO)S2(=O)=O	-20.8%
CC(=O)N(C)C[C@H]1Oc2cc(C#CC3CC3)ccc2S(=O)(=O)N([C@H](C)CO)C[C@@H]1C	21.1%
C[C@@H](O)C#Cc1ccc([C@@H]2[C@@H](CO)N3CCCCN(C(=O)c4ccc(F)cc4)C[C@@H]23)cc1	26.5%
CN(C)C(=O)c1ccc(-c2ccc([C@@H]3[C@@H](CO)N4CCCCN(CC5CC5)C[C@H]34)cc2)cc1	11.3%
CO[C@H]1CN(C)C(=O)c2ccc(NC(=O)C3CC3)cc2OC[C@H](C)N(CCc2ccccc2)C[C@H]1C	36.1%

SMILES	inhibition
O=C(C[C@@H]1CC[C@@H]2[C@H](COC[C@H](O)CN2S(=O)(=O)c2ccc(F)cc2)O1)NCc1ccc(Cl)c(Cl)c1	54.2%
COc1ccccc1-c1ccc2c(c1)O[C@@H](CN(C)C)[C@H](C)CN([C@H](C)CO)S2(=O)=O	102% (active)
C[C@@H]1CN([C@H](C)CO)S(=O)(=O)c2ccc(C3=CCCC3)cc2O[C@H]1CN(C)C(=O)c1ccccc1	-0.873%
CCC(=O)Nc1ccc2c(c1)C(=O)N(C)[C@@H]1CC[C@@H](CC(=O)Nc3cccc(OC)c3)O[C@@H]1CO2	-12.2%
COc1ccccc1C#Cc1ccc([C@@H]2[C@H](CO)N3CCCCN(CCC(F)(F)F)C[C@@H]23)cc1	42.4%
Cc1ccc(-c2ccc3c(c2)O[C@H](CN(C)C)[C@@H](C)CN([C@H](C)CO)S3(=O)=O)cc1	107% (active)
C[C@H]1CCCCO[C@H](CN(C)S(=O)(=O)c2ccc(Cl)cc2)[C@@H](C)CN([C@@H](C)CO)C(=O)c2cc(NC(=O)Nc3ccc4c(c3)OCO4)ccc2O1	105% (active)
Cn1cnc(S(=O)(=O)N2CCCCN3[C@@H](CO)[C@@H](c4ccc(C#CC5CCCC5)cc4)[C@@H]3C2)c1	54.8%
CCNC(=O)[C@H]1[C@H](CO)[C@H]2Cn3c(cccc3=O)[C@H]2N1C(=O)C1CCCC1	-9.09%
CCCNC(=O)N1[C@@H]2c3ccc(-c4ccccc4OC)c(=O)n3C[C@H]1[C@H](CO)[C@H]2C(=O)N(C)C	1.54%
CCCC#Cc1ccc([C@H]2[C@@H](CO)N(C(=O)C3CC3)[C@H]2C#N)cc1	74.3%
CO[C@@H]1CC[C@@H]2CCOc3c(C#N)cccc3C(=O)N(C)C[C@@H](OC)[C@@H](C)C(=O)N(C)C[C@H]1O2	11.7%
O=C(C[C@@H]1CC[C@@H](NS(=O)(=O)c2ccccc2)[C@H](CO)O1)NCc1ccc(Cl)c(Cl)c1	-48.5%
O=C(C[C@H]1CC[C@H]2[C@@H](COC[C@@H](O)CN2CCC(F)(F)F)O1)NCc1ccc2c(c1)OCO2	-35.7%
O=C([C@H]1[C@H](CO)[C@H]2Cn3c(ccc(-c4ccccc4)c3=O)[C@@H]1N2Cc1cccnc1)N1CCOCC1	28.9%
OC[C@@H]1[C@H](c2ccc(C#Cc3ccccc3)cc2)[C@@H]2CN(Cc3cncnc3)CCCCN12	112% (active)
O=C(c1cccnc1)N1CC[C@H]2[C@H](CO)Nc3ccc(-c4ccc(F)cc4)cc3[C@H]21	74.7%
COc1cccc(CNC(=O)C[C@H]2CC[C@@H](NC(C)=O)[C@@H](CO)O2)c1	-45.2%
CCS(=O)(=O)Nc1ccc2c(c1)C(=O)N(C)[C@@H]1CC[C@H](CC(=O)N[C@H]3CCN(Cc4ccccc4)C3)O[C@@H]1CO2	46.2%
O=C(c1ccccc1F)N1C[C@H]2[C@@H](c3ccccc31)[C@@H](CO)N2C(=O)c1ccc(F)cc1	103% (active)
C[C@@H]1CN([C@H](C)CO)S(=O)(=O)c2ccc(-c3ccncc3)cc2O[C@@H]1CN(C)C(=O)Nc1ccc(C(F)(F)F)cc1	82.6%
C[C@@H]1CN([C@H](C)CO)S(=O)(=O)c2ccc(C3=CCCC3)cc2O[C@@H]1CN(C)C(=O)C1CCC1	52.9%
